# AID inhibitor: activation induced cytidine deaminase inhibition | AID deamination FRET fluorescence, UDG-coupled, 4 h | Potency, µM (series often up to 115 µM), actives largely listed as inhibitors | 91,000 tested, 0.32% active | AID 1347428; further: nearly all actives have a fitted effect of over 25% in size
# Target sequence (Q9GZX7 whole entry, looked up): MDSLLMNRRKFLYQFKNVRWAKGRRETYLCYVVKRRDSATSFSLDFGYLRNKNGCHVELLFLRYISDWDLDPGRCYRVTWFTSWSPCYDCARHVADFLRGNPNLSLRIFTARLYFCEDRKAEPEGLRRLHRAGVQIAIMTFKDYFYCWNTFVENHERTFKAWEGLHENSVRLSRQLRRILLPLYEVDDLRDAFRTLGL
# UDG counterscr: blocks uracil-DNA glycosylase in AID counter-screen | FRET deamination/UDG coupled assay, UDG read, 4 h | Potency, µM (titrated, usually from 115 µM), for the others: top-dose activity change, negative = inhibition, most hits filed as inhibitors | 91,000 tested, 0.14% active | AID 1347430; further: nearly all actives have a fitted effect of over 65% in size
# An asterisk follows results filed as active; i = inactive; ? = inconclusive; [ ] = another dose, or the depositor's remark. The list is not random: actives were taken first. Their share in the collection is about 0.4%. The call rests on the fitted dose curve; in most records, active means well fitted curve in the direction sought with a large enough effect; inconclusive means small, poorly fitted or top-dose-only effect, or another doubt; inactive means no such curve, though single readings can be large; an effect the other way counts as inactive or inconclusive. On the % scale 0 is the no-effect control and ±100 the full control effect; potency means the concentration at half of the fitted maximal effect.
SMILES,AID inhibitor,UDG counterscr
COc1ccc(CCNCc2cccc(Cl)c2)cc1,i,-12.5%
Cc1cccc(/C=C/c2nc3ccccc3c(=O)n2-c2cccc(O)c2)c1,i,0.8%
CCC[N+]12CCC(CC1)C(=C(c1ccccc1)c1ccccc1)C2,i,11.4%
N[C@@H](CCl)C(=O)O,i,-4.5%
Cc1c(Cl)cccc1NC(=O)CN1C(=O)C(C)N=C(c2ccccc2)c2ccccc21 (stereo not drawn),i,-18.1%[57.5 µM]
COc1ccc2c(c[n+](C)c3c4cc5c(cc4ccc23)OCO5)c1OC,39.8µM*,-17.5%
Cc1ccccc1-n1c(/C=C/c2ccccc2F)nc2ccccc2c1=O,i,-10.6%
Cc1cccc(-n2nc(C)c3c2NC(=O)CSC3c2ccccc2Cl)c1 (stereo not drawn),i,-2.0%
CCCCC12CN3CC(C)(CN(C1)C3c1ccccn1)C2=O (stereo not drawn),i,1.5%
CN1CC[C@@]2(C)c3cc(O)ccc3N(C)C12 (stereo partly drawn),11.2µM*,-3.6%
N#C/C(=C\c1ccccc1)C(=O)Nc1ccc(Cl)cc1C(=O)c1ccccc1,i,-9.8%
CN(N=O)c1cc(O)ccc1O,28.2µM*,-19.3%
CN(N=O)c1ccc(O)c(O)c1,25.1µM*,-7.1%
O=c1c2ccccc2nc(/C=C/c2cccc3ccccc23)n1-c1ccccc1Cl,?,89.1µM*
C=CCNC(=O)CSC(c1ccccc1)c1ccc(Cl)cc1 (stereo not drawn),i,-4.2%
CN1CC[C@@]2(C)c3cc(OC(=O)Nc4ccccc4)ccc3N(C)[C@@H]12,?,-9.7%
C[C@@H]1[C@@H]2Cc3ccc(O)cc3[C@@]1(C)CCN2CC1CC1,i,0.1%
CCCC12CN3CC(C)(CN(C1)C3c1c(C)[nH]c(=O)[nH]c1=O)C2=O (stereo not drawn),10µM*,-28.7%

# High-throughput results as filed in PubChem BioAssay.
